# Data: ChEMBL document CHEMBL4513216, “Probing the Open Global Health Chemical Diversity Library for Multistage-Active Starting Points for Next-Generation Antimalarials” (ACS Infect Dis, 2020)
# In all, about 68,000 compounds went through this assay and about 2,700 (4%) showed an effect of 50% or more. The entries come from a sample that favours strong results as a whole.
# Test system: Plasmodium berghei
# Test: Screen against P. berghei liver stage (PbLuc), transformed with Luciferase, at 2uM
# Format: functional, HepG2
# Conditions: tested at 2 uM
row,SMILES,INHIBITION [%]
1,CNC(=O)c1noc(CN2CC[C@](C)(O)[C@H](C)C2)n1,-44.85
2,CC(C(=O)N1CCn2cncc2C1)N1C[C@@H](C)O[C@@H](C)C1 (some centres undefined),-28.11
3,Cc1nc(-c2ccccc2)n(CC(=O)NC2CCCC2)n1,37.68
4,O=C(NCC1CCOC1)c1cc(-c2ccc(F)cc2)[nH]n1 (centres undefined),-22.69
5,CC(Cn1ccnc1)NC(=O)N1CCN(Cc2cccnc2)CC1 (centres undefined),-36.13
6,COCC(=O)N1CC(c2csc(NC(C)=O)n2)C1,50.74
7,CC(C)Cc1nc(CSCC(=O)N2CCC(C)CC2)no1,-32.8
8,COc1cccc(CNCc2c(C)nn(C)c2N(C)C)c1,-32.89
9,COc1ncccc1CNC(=O)c1cc(C)on1,-18.38
10,CCn1ncc(CN2CCN(C(=O)Cn3cc(Br)c(C)n3)CC2)c1C,-22.24
11,CC(=O)N[C@@H]1CN(C2CCN(c3cccc(Cl)c3)CC2)C[C@H]1C(C)C,21.97
12,CC(=O)NCCCSC1CCCN(c2ccccc2Cl)C1=O (centres undefined),-1.89
13,Cc1nn(-c2ccccc2)c(C)c1CNC(=O)NC1CC1,28.73
14,CS(=O)(=O)NCCCN1CCCC1c1ccccc1 (centres undefined),42.11
15,CC(C)c1cc(C(=O)NC2CCN(CC(N)=O)CC2)nn1C(C)(C)C,0.79
16,Cc1cnc(C)c(N2CCC(c3nnc(CN(C)C)n3C3CC3)CC2)n1,-13.88
17,CC(CCN1CCC(n2cc(CCO)nn2)CC1)c1ccccc1 (centres undefined),30.89
18,O=C(CN1CCN(c2ncnc3cccc(F)c23)CC1)N1CCCC1,-11.35
19,O=C1CC(c2ccccc2)C2(CCN(Cc3nccs3)CC2)N1 (centres undefined),-4.2
20,CN(CCC(O)c1ccccc1)c1cc(N2CCOCC2)ncn1 (centres undefined),-3.38
21,CCc1cnc(CN(C(C)=O)C2CCN(CCc3ccccc3)C2)o1 (centres undefined),51.94
22,Cc1nc(NCc2noc(C3CCCO3)n2)c2ccsc2n1 (centres undefined),59.01
23,O=C(NC1CCC1)C1CCC2(CN(C(=O)c3ccno3)C2)O1 (centres undefined),57.85

row,SMILES,INHIBITION [%]
1,COCCN1CCC2(CCN(C(=O)c3ccc(F)cc3)CC2)C1=O,4.59
2,CCn1cc(CNC(=O)c2nn(CC)cc2Br)cn1,-26.13
3,CCS(=O)(=O)NCc1cccnc1N1CCCC(O)C1 (centres undefined),-5.31
4,Cc1ccc(CN2CCC3(CC2)CC(c2cccnc2)CO3)s1 (centres undefined),23.79
5,COCCO[C@H]1CCN(C(=O)c2ccsc2)[C@H]1Cc1cnn(C)c1,-10.92
6,CO[C@H]1CN(C(=O)c2cccc(C)n2)CC[C@@]12CCCO2,19.91
7,CCOc1nnc(CN2CCCC(c3nc4ccccc4[nH]3)C2)s1 (centres undefined),53.63
8,CCc1sc(C(=O)Nc2cnn(CC(N)=O)c2)cc1C,2.51
9,CCc1nc(CCNC(=O)NC2CCSCC2)cs1,50.32
10,COc1ccc(NC(=O)NC(C)Cn2cccn2)cn1 (centres undefined),-40.27
11,O=C(c1ccccn1)N1CCCC(c2ncncc2-c2ccncc2)C1 (centres undefined),39.9
12,COCCN1CCc2ccc(=O)n(Cc3csc(C)n3)c2CC1,-80.01
13,O=C1CN(C(=O)c2cc(-c3ccco3)nc3c(Cl)cccc23)CCN1,38.83
14,Cc1nc2c(c(NC(C)C)n1)CCN(C(=O)CCO)CC2,-13.61
15,CS(=O)(=O)c1ccccc1N[C@@H]1c2ccccc2C[C@@H]1O,54.29
16,CCN1CCCC1CNC(=O)CCc1cccs1 (centres undefined),9.27
17,O=C(NCc1cccnc1-n1cncn1)c1cc(Cl)ccn1,34
18,Cc1n[nH]c(C)c1CNC(=O)N(Cc1ccccc1)CC(C)(C)O,-16.94
19,Cc1ccnc(N2CCC(OCCN3CCCCC3)C2)n1 (centres undefined),12.29
20,CCS(=O)(=O)N1CCc2nc(N3CCOCC3)nc(N(C)C)c2CC1,21.57
21,CSc1sc2c(O)cc(=O)[nH]c2c1C(N)=O,15.96
22,c1ccc(-c2noc(C3CCN(CCCn4cncn4)CC3)n2)cc1,57.75
23,CC(C)(C)C(=O)N1CCN(Cn2nccc2-c2cccnc2)CC1,53

row,SMILES,INHIBITION [%]
1,Cn1c(C(F)(F)F)nn(CCNC(=O)CSCc2ccccc2)c1=O,-30.06
2,Cc1cc(C)n(CC2CCCN2Cc2ncc(C(C)(C)C)o2)n1 (centres undefined),-11.91
3,CCOCC(=O)N1CCC(Oc2ccc(Cl)cn2)CC1,-4.69
4,CN(C)c1ccc(CN(CCCn2ccnc2)Cc2c[nH]cn2)cc1,18.15
5,COC(=O)NCC(=O)NCC(C)(C)c1cccc(Br)c1,19.07
6,CNc1cc(C2CCCNC2)nc(C)n1 (centres undefined),-23.54
7,O=S(=O)(c1cccs1)N1CC[C@H]2[C@H]1CCN2c1ncccn1,56.76
8,Cc1nc(C)c2c(n1)CCN(C(=O)C1(C#N)CC1)CC2,89.37
9,CC(C)c1noc(-c2ccc(NCCCN3CCCC(O)C3)nc2)n1 (centres undefined),22.57
10,O=C(NCC1CC1)C1CCC2(CCN(C(=O)c3ccoc3)CC2)O1 (centres undefined),36.99
11,COCc1nnc(-c2cccc(C(=O)N(C(C)C)C3CCC3)c2)o1,21.97
12,Cc1nn(C)c(Cl)c1C1CCCN1CC(=O)NCc1ccco1 (centres undefined),33.61
13,Cc1cnc(NC(=O)c2ccc(C3CCCN3CC(C)C)s2)s1 (centres undefined),24.36
14,O=C(NCCc1cccs1)N1CCC[C@H]1CO,55.39
15,Cc1ncsc1CN1Cc2cnn(C)c2C(COCC2CC2)C1 (centres undefined),50.17
16,c1coc(CN2CCCC3(COCCN(Cc4c[nH]nn4)C3)C2)c1 (centres undefined),-10.66
17,CCOCC(=O)NCc1cc(C2CC2)n(C2CCCC2)n1,6.9
18,CC(c1ccc(F)cc1)N1CCN(Cc2nccn2C)CC1 (centres undefined),5.09
19,Cc1nc(CN2CCc3cc(C(=O)O)c(N(C)C)nc3CC2)cs1,63.04
20,CCc1ccc(CN2CCCC(CO)(CCOC)C2)cc1 (centres undefined),22.74
21,COc1ccc(Cl)cc1NCC(=O)NCCNc1cnccn1,55.7
22,COc1ccsc1C(=O)Nc1cc(CN2CCOCC2)ccc1C,37.63
23,CC(C)n1cc(CN2CCCN(C(=O)C(C)n3cccn3)CC2)cn1 (centres undefined),-86.2
